# In PubChem BioAssay (NCATS):
# A number with no mark means an inactive call. Records with an inconclusive call do not appear. Active and inactive are the calls of the source. Unless noted, calls follow the shape of the dose curve; as a rule, active = well fitted curve in the direction sought with a large enough effect; inconclusive = small, poorly fitted or top-dose-only effect, or another doubt; inactive = no such curve, though single readings can be large; an effect the other way counts as inactive or inconclusive.
# Legend:
# [1] = molecular target: Cytochrome P450 3A4 (Homo sapiens) (UniProt P08684); assay: qHTS Assay for Inhibitors and Substrates of Cytochrome P450 3A4 (AID 884); settings: recombinant CYP3A4, Luciferin-PPXE luminescence; series mostly up to 57.1 µM; also: nearly all actives have a fitted effect of over 50% in size; also: potency is read from the fitted curve at half-maximal effect
# Cytochrome P450 3A4 (Homo sapiens), sequence (P08684 whole entry, looked up): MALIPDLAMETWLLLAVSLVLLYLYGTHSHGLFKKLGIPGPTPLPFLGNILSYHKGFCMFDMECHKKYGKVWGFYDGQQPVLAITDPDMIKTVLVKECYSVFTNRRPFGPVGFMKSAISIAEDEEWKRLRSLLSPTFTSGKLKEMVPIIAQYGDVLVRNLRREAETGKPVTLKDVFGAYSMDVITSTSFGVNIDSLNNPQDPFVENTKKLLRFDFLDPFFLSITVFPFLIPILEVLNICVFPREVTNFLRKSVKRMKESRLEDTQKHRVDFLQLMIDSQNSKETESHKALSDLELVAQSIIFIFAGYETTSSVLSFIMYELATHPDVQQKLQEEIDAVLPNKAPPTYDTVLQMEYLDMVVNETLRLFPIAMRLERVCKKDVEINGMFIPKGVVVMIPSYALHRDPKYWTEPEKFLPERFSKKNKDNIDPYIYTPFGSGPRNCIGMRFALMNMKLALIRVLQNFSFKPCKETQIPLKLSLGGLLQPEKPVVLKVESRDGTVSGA
# Method in brief: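 20 nM human CYP3A4 with 25 uM Luciferin-PPXE (at KM) in 200 mM KPO4, preincubated 10 min with compound; NADPH regeneration started a 60 min RT reaction. Luciferin detected by luminescence, normalized to 57 uM ketoconazole as full inhibition.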
# [2] = molecular target: Cytochrome P450 3A4 (Homo sapiens) (UniProt P08684); assay: qHTS Assay for Activators of Cytochrome P450 3A4 (AID 885); settings: recombinant CYP3A4, Luciferin-PPXE luminescence, 60 min; series mostly up to 57.1 µM; also: nearly all actives have a fitted effect of over 65% in size; also: potency is read from the fitted curve at half-maximal effect
# Method in brief: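 20nM CYP3A4 + 25uM Luciferin-PPXE (=KM), 200mM KPO4; cpd 10 min RT; NADPH regen, 60 min RT; stop w/ detection buffer, 20 min; luminescence. Normalized to 57 uM ketoconazole.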
# [3] = molecular target: Cytochrome P450 2C19 (Homo sapiens) (UniProt P33261); assay: qHTS Assay for Inhibitors and Substrates of Cytochrome P450 2C19 (AID 899); settings: recombinant CYP2C19, luciferin-H EGE luminescence; series mostly up to 11.4 µM; also: nearly all actives have a fitted effect of over 60% in size; also: potency is read from the fitted curve at half-maximal effect
# Cytochrome P450 2C19 (Homo sapiens), sequence (P33261 whole entry, looked up): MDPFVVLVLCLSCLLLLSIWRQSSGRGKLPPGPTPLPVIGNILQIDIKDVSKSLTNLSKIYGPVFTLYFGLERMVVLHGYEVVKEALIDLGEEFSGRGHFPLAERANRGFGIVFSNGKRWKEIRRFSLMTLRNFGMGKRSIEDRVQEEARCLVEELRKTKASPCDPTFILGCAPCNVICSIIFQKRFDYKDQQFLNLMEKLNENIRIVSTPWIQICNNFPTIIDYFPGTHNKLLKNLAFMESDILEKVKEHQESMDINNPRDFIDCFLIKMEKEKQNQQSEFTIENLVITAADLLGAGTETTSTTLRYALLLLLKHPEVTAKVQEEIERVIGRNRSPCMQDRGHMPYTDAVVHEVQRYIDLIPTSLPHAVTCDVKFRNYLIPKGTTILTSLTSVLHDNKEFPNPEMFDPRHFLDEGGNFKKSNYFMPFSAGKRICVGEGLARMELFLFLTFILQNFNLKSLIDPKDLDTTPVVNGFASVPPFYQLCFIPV
# Method in brief: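 Reactions contain 5nM enzyme, 10uM Luciferin-H EGE (KM) and 50mM KPO4; compound preincubates 10 min at 37C, NADPH regeneration starts turnover for 60 min. Luminescence after detection reagent gives activity.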
# [4] = Confirmation and Secondary Assay for Modulators of Hemoglobin Beta Chain Splicing at IVS2 654 locus (AID 910); settings: HeLa EGFP-654 splicing reporter, GFP fluorescence, 48 h; series mostly up to 46.1 µM;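 also: HeLa cells stably carrying EGFP split by mutant beta-globin IVS2-654 intron; per-well total GFP intensity by laser scanning cytometry after 2-day treatment; % of control where 0% means no effect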
# Method in brief: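 Readout: per-well total peak green fluorescence (488 nm ex, 500–520 nm em) from objects 5–250 µm, reflecting correct splicing of an EGFP-654 reporter. Compounds were applied for 2 days at 37 °C to overnight-plated HeLa EGFP-654 cells; controls were DMSO and 500 nM IVS2-654 PNA.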
# [5] = Confirmation and Secondary Assay for Modulators of Hemoglobin Beta Chain Splicing at IVS2 705 locus (AID 930); settings: HeLa EGFP-705 splicing reporter, GFP fluorescence, 48 h; series mostly up to 46.1 µM;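 also: HeLa cells stably expressing the EGFP-705 splicing reporter; GFP fluorescence per well restored by corrected splicing of the IVS2-705 intron in EGFP; % of control where 0% means no effect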
# Method in brief: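 Secondary splice-site specificity test uses HeLa expressing CMV-driven EGFP interrupted by IVS2-705; cells were treated 2 days at 37C with 500 nM antisense PNA as positive control.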
# [6] = qHTS Assay for Identification of Small Molecule Agonists for Hypoxia Response Element Signaling Pathway (AID 914; active = well fitted activation curve with a large enough effect in the signal ratio, with a control signal flat, not every such curve was filed as active; the % refers to the signal ratio; also: % of control where 0% means no effect); settings: ME-180 (cervical carcinoma) HRE-bla reporter, beta-lactamase ratio, CoCl2, 17 h; stronger effect = higher value
# Method in brief: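 qHTS titration; ME-180 HRE-bla cells; EC50 CoCl2 co-treatment, 17 h at 37 degrees Celsius; CCF4 dye, ex 405nm, em 460nm and 530nm; %Activity from ratio; AC50.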
smiles,measurement,setting,value
CCCNC(=O)OC[C@@H]1O[C@H](CCO/N=C\[C@@H](C)[C@H](OCc2ccccc2)C(C)C)C=C[C@@H]1Oc1ccc(OC)cc1,Potency,[1],3.98 µM (active)
same,"activity change, positive = activation",[2],-83.7% [at 11.4 µM]
same,Potency,[3],3.16 µM (active)
COc1ccc(O[C@H]2C=C[C@@H](c3ccccc3)O[C@H]2COC(=O)CC/C(C)=N\O[C@@H](C)c2cn([C@H]3COC[C@H]3O)nn2)cc1,Potency,[1],3.98 µM (active)
same,"activity change, positive = activation",[2],-77.3% [at 11.4 µM]
same,Potency,[3],2.51 µM (active)
COc1cc(O)c(C(=O)/C=C/c2ccc(O)c(OC)c2)c(OC)c1,Potency,[1],7.94 µM (active)
same,Potency,[2],inactive
same,outcome,[4],inactive
same,outcome,[5],inactive
COc1c2c(cc3occ(-c4ccc5c(c4)OCO5)c(=O)c13)OC(C)(C)C=C2,Potency,[1],2.51 µM (active)
same,Potency,[2],inactive
same,outcome,[4],inactive
same,outcome,[5],inactive
CC(=O)Oc1c(-c2ccccc2)oc2c(CC=C(C)C)c3c(c(OC(C)=O)c2c1=O)C=CC(C)(C)O3,Potency,[1],10 µM (active)
same,Potency,[2],inactive
same,outcome,[4],inactive
same,outcome,[5],inactive
COc1ccc(O[C@H]2C=C[C@@H](c3ccccc3)O[C@H]2CO/N=C(/C)CCC(=O)OC[C@@H]2O[C@H](c3ccccc3)C=C[C@@H]2Oc2ccc(OC)cc2)cc1,Potency,[1],3.98 µM (active)
same,"activity change, positive = activation",[2],-65.1% [at 11.4 µM]
same,activation,[6],3.42%
COc1ccc(-c2cc(=O)c3ccccc3o2)cc1OC,Potency,[1],7.94 µM (active)
same,Potency,[2],inactive
same,outcome,[4],inactive
same,outcome,[5],inactive
Cc1ccc(S(=O)(=O)N[C@H]2COC(=O)[C@@H](Cc3ccccc3)NC(=O)[C@@H](C)COC(=O)C/C=C\[C@@H]2C)cc1,Potency,[1],3.98 µM (active)
same,"activity change, positive = activation",[2],-80.1% [at 11.4 µM]
same,Potency,[3],inactive
COc1cccc([C@@H]2Oc3ccc(OC)cc3/C(=N/OC[C@@H](O)COCc3ccco3)[C@@H]2O)c1,Potency,[1],3.16 µM (active)
same,"activity change, positive = activation",[2],-84.1% [at 11.4 µM]
same,Potency,[3],1.58 µM (active)
COc1c(-c2coc3cc4c(cc3c2=O)CC(OC(C)=O)C(C)(C)O4)ccc2c1C=CC(C)(C)O2 (stereo unspecified),Potency,[1],inactive
same,Potency,[2],5.01 µM (active)
same,outcome,[4],inactive
same,outcome,[5],inactive
COc1ccc2c(c1)OC/C(=C/c1ccc(OC)c(OC)c1)C2=O,Potency,[1],7.94 µM (active)
same,Potency,[2],inactive
same,outcome,[4],inactive
same,outcome,[5],inactive
COc1ccc(COC(=O)N/N=C2/C[C@@H](O)[C@@H](O)[C@@H]3[C@@H]4C(=O)N(c5cccc(Oc6ccccc6)c5)C(=O)[C@H]4CC[C@H]23)cc1,Potency,[1],3.16 µM (active)
same,"activity change, positive = activation",[2],-68.2% [at 11.4 µM]
same,activation,[6],-10.1%
COc1cc(OC)c2c(OC)c(-c3ccc4c(c3)OCO4)c(=O)oc2c1,Potency,[1],2.51 µM (active)
same,Potency,[2],inactive
same,outcome,[4],inactive
COc1ccc(O[C@H]2C=C[C@@H](c3ccccc3)O[C@H]2CO/N=C2/[C@H]3O[C@@H]3[C@@H](O)[C@H]3[C@H]2CCn2c(=O)n(-c4ccccc4)c(=O)n23)cc1,Potency,[1],3.16 µM (active)
same,"activity change, positive = activation",[2],-86.5% [at 11.4 µM]
same,Potency,[3],2.51 µM (active)
COc1cccc([C@@H]2Oc3ccc(OC)cc3/C(=N/O[C@@H](C)c3cc(-c4c(C)cc(C)cc4C)no3)[C@@H]2O)c1,Potency,[1],1.58 µM (active)
same,"activity change, positive = activation",[2],-90.1% [at 11.4 µM]
same,Potency,[3],1.58 µM (active)
